Data on 40 compounds can be found in PubChem BioAssay (EPA / NIEHS).

Results filed as inconclusive are left out. Calls of active or inactive are those of the source. The calls were made as follows: active = hit-call score of the fitted dose curve at least 0.9, where 1 is the maximum; inconclusive = response in the unintended direction; inactive = score below 0.9.

Read-out in the test: xenobiotic metabolism (CYP1A1), CYP1A1 (gene 1543)
The experiment in a line: CLD_CYP1A1_24hr: CellzDirect (CLD) Gene Expression Assay for xenobiotic metabolism (CYP1A1) at 24 hours (AID 2283673). How it is done: CLD_24hr is a cell-based, multiplexed-readout assay that uses hepatocyte, a human liver primary cell, with measurements taken at 24 hours after chemical dosing in a 96-well plate.CLD_CYP1A1_24hr is one of 16 assay component(s) measured or calculated from the CLD_24hr assay. It is designed to make measurements of mRNA induction, a form of inducible reporter, as detected with chemiluminescence signals by Quantitative Nuclease Protection Assay (qNPA) technology.Data from the assay component CLD_CYP1A1_24hr was analyzed at the endpoint, CLD_CYP1A1_24hr, in the positive analysis fitting direction relative to DMSO as the negative control and baseline of activity. Using a type of inducible reporter, gain-of-signal activity can be used to understand changes in the reporter gene as they relate to the gene CYP1A1. Furthermore, this assay endpoint can be referred to as a primary readout. To generalize the intended target to other relatable targets, this assay endpoint is annotated to the cyp intended target family, where subfamily is xenobiotic metabolism.
Human hepatocyte cultures were treated daily for two consecutive days with fresh dosing solutions containing appropriate concentrations of the 320 ToxCast chemicals (chemical identities were blinded to CellzDirect and other ToxCast collaborators), vehicle control (0.2% DMSO), and positive control inducers as summarized in Table 1. Due to the large number of treatment groups and chemicals examined, the ToxCast chemicals were divided into two groups (spanning two independent cultures of hepatocytes from separate donor preparations (Hu778: ToxCast plates 1 and 2; Hu776: ToxCast plates 3 and 4). Each preparation of human hepatocyte cultures was treated with respective vehicle control, medium only control, set of six positive controls/reference chemicals for the five hepatic receptor pathways, and a subset of eight of the ToxCast chemicals (indoxacarb, pyrithiobac-sodium, norflurazon, cyhalofop-butyl, methomyl, thiram, acetochlor, and propiconazole). These replicate data, coupled with internal replicates designed within the blinded ToxCast chemical library, provided additional data to evaluate interindividual differences between hepatocyte preparations and their potential impact on chemical profiles.Cell morphology and integrity were evaluated using phase-contrast microscopy as an indicator of hepatocyte cell health (Tyson & Green, 1987). Cultures for each treatment group (i.e., media, vehicle [0.2% DMSO], positive control inducers [multiple concentrations], and the ToxCast chemicals [multiple concentrations]) were observed and cell morphology was assessed relative to vehicle control cultures at each harvest time point (0, 6, 24, or 48 h). […] Images were evaluated at the conclusion of the study to assess changes in cell integrity and account for the effects of chemical exposure on uncharacteristic changes in concentration-dependent gene expression profiles. The results from these determinations of apparent cytotoxicity were annotated (yes/no) alongside the corresponding qNPA data for reference.At the conclusion of each treatment period, hepatocyte cultures (96-well) were washed with 1 volume of HBSS, lysed by addition of 25 ul ArrayPlate lysis buffer (HTG, Tucson, AZ), and 70 ul/well of Denaturation Oil, denatured by incubation at 95C for 10 min, and frozen at approximately -70C until analysis by nuclease protection assay (qNPA) (Roberts et al., 2007). For qNPA analysis, cell lysates were thawed at 50C for approximately 30 min, qNPA probes were added, and samples were incubated at 95C for 10 min to begin the detection process by denaturing the target RNA, dissociating the duplexes and secondary structure hybridization. At the conclusion of the hybridization period, S1 nuclease reagent was added to each sample to digest all nonprotected nucleotides at 50C for 60-90 min. […]
Regarding `CCS(=O)(=O)c1cccnc1S(=O)(=O)NC(=O)Nc1nc(OC)cc(OC)n1`, the AC50 – broadly, the concentration at which the activity in the assay is half-maximal – was 1.9 µM (active). The same measure, in the same setting: the value for `CCOCN(C(=O)CCl)c1c(C)cccc1CC` was 1.99 µM (active). Same read-out and setting: the value for `COc1nn(CSP(=S)(OC)OC)c(=O)s1` was 4.39 µM (active).

As for `CC(C)OC(=O)Nc1cccc(Cl)c1`, the AC50 was 5.63 µM (active). Regarding `O=S1OCC2C(CO1)C1(Cl)C(Cl)=C(Cl)C2(Cl)C1(Cl)Cl` (stereo not given), the compound was called inactive. In the case of `CC(C)N(C(=O)COc1nnc(C(F)(F)F)s1)c1ccc(F)cc1`, the compound was called inactive. With `COC(=O)c1ccccc1CS(=O)(=O)NC(=O)Nc1nc(OC)cc(OC)n1`, the AC50 is 32.4 µM (active).

Take `COC(=O)c1ccccc1S(=O)(=O)NC(=O)Nc1nc(C)nc(OC)n1`: the result was inactive.

Consider `COC(=O)c1ccccc1S(=O)(=O)NC(=O)N(C)c1nc(C)nc(OC)n1`, for which the result was inactive. Take `COP(=S)(OC)Oc1ccc(SC)c(C)c1`: the half-maximal activity concentration (AC50) is 20 µM (active). Consider `O=C(Nc1ccccc1)Nc1cnns1`, for which the AC50 was 2 µM (active). On the same count and under the same terms, the value for `C[C@H]1[C@H](c2ccc(Cl)cc2)SC(=O)N1C(=O)NC1CCCCC1` was 3.97 µM (active).

For `O=S(=O)(O)C(F)(F)C(F)(F)C(F)(F)C(F)(F)C(F)(F)C(F)(F)C(F)(F)C(F)(F)F`, the compound was classed as inactive.

Regarding `CC1(C)C(C=C(Cl)Cl)C1C(=O)OC(C#N)c1ccc(F)c(Oc2ccccc2)c1` (stereo not given), the compound was classed as inactive.

Turning to `CNC(=O)CSP(=S)(OC)OC`, the compound was called inactive. Same read-out and setting: the value for `CCC(C)(C)C(=O)OC1=C(c2ccc(Cl)cc2Cl)C(=O)OC12CCCCC2` was “inactive”. For `CCOc1nc(NC)nc(NC(=O)NS(=O)(=O)c2ccccc2C(=O)OC)n1`, the AC50 was 7.53 µM (active). Still for that read-out and setting: the value for `CC[C@H](C)[C@H]1O[C@]2(C=C[C@@H]1C)C[C@@H]1C[C@@H](C/C=C(\C)[C@@H](O[C@H]3C[C@H](OC)[C@@H](O[C@H]4C[C@H](OC)[C@@H](O)[C@H](C)O4)[C@H](C)O3)[C@@H](C)/C=C/C=C3\CO[C@@H]4[C@H](O)C(C)=C[C@@H](C(=O)O1)[C@]34O)O2` (tested in a mixture with another compound) was 35.2 µM (active). Take `COc1cc(OC)nc(NC(=O)NS(=O)(=O)c2cc(NC=O)ccc2C(=O)N(C)C)n1`: the compound was classed as inactive. In the case of `CC(C)(C)C(O)/C(=C\c1ccc(Cl)cc1Cl)n1cncn1` (stereo not given), the AC50 is 6.46 µM (active).

`CCN(CC)C(=O)SCc1ccc(Cl)cc1`: the call was inactive. Regarding `CN1CSC(=S)N(C)C1`, the AC50 was 3.9 µM (active). Consider `CNC(=O)Oc1ccccc1OC(C)C`, for which the call was inactive. Regarding `Oc1cc(Cl)ccc1Oc1ccc(Cl)cc1Cl`, the call was inactive. On to `Clc1ccccc1-c1nnc(-c2ccccc2Cl)nn1`, for which the AC50 is 5.94 µM (active). Same read-out and setting: the value for `O=[N+]([O-])c1c(Cl)c(Cl)c(Cl)c(Cl)c1Cl` was 20 µM (active); that for `COP(=S)(OC)Oc1ccc([N+](=O)[O-])cc1` was 4.2 µM (active). Same read-out and setting: the value for `Cc1[nH]c(=O)n(C(C)(C)C)c(=O)c1Cl` was 7.51 µM (active). For the compound `CCC(C)Nc1c([N+](=O)[O-])cc(C(C)(C)C)cc1[N+](=O)[O-]` (stereo not given), the result was inactive. The same measure, in the same setting: the value for `CCOC1Oc2ccc(OS(C)(=O)=O)cc2C1(C)C` (stereo not given) was “inactive”; that for `O=C(NC(=O)c1c(F)cccc1F)Nc1ccc(OC(F)(F)C(F)OC(F)(F)F)c(Cl)c1` (stereo not given) was “inactive”; that for `COP(=O)(OC)OC=C(Cl)Cl` was “inactive”.

`O=[N+]([O-])/N=C1\NCCN1Cc1ccc(Cl)nc1`: the call was inactive. Same read-out and setting: the value for `O=C(O)C(F)(F)C(F)(F)C(F)(F)C(F)(F)C(F)(F)C(F)(F)C(F)(F)F` was “inactive”; that for `O=C1c2ccccc2C(=O)N1SC(Cl)(Cl)Cl` was “inactive”. For the compound `CCc1ccc(C(=O)NN(C(=O)c2cc(C)cc(C)c2)C(C)(C)C)cc1`, the AC50 was 9.97 µM (active). `Cc1cc(C)nc(NC(=O)NS(=O)(=O)c2ccccc2C(=O)OC2COC2)n1`: the AC50 was 5.65 µM (active). As to `CNC(=O)/C=C(\C)OP(=O)(OC)OC`, the compound was called inactive.

For the compound `O=C(O)COc1ccc(Cl)cc1Cl`, the result was inactive. Regarding `CCCN(CCC)c1c([N+](=O)[O-])cc(C(F)(F)F)cc1[N+](=O)[O-]`, the AC50 was 8.5 µM (active).
